# Measured values reported in PubChem BioAssay (Tox21).
# Results filed as inconclusive are left out. Values without a mark were called inactive. Calls of active or inactive are those of the source. The call rests on the fitted dose curve; in most records, active means well fitted activation curve with a large enough effect in the repeat runs; inconclusive means weak or mixed curves; inactive means no such curve, though single readings can be large or run the other way.
# Test: qHTS assay for small molecules that induce genotoxicity in human embryonic kidney cells expressing luciferase-tagged ATAD5 (AID 651632); further: nearly all actives have a fitted effect of over 15% in size
# Settings: HEK293T ATAD5-luciferase induction, 16 h; series mostly up to 83.3 µM; activation: at the top concentration
# Procedure, shortened: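 A rise in luciferase signal from ATAD5-tagged HEK293T cells marks genetic stress. Cells were exposed to compounds for 16 hr at 37C, 5% CO2, then luciferase was quantified after a 30 min room-temperature incubation with Amplite.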
# On the % scale 0 is the no-effect control and ±100 the full control effect; potency means the concentration at half of the fitted maximal effect.
SMILES,activation,Potency
CC(C)=CCN1CC[C@]2(C)c3cc(O)ccc3C[C@H]1[C@H]2C,-5.09%,
CN[C@@]1(c2ccccc2Cl)CCCCC1=O,4.81%,
CCC1(c2ccccc2)C(=O)NC(=O)N(C)C1=O (stereo not given),-1.03%,
COc1cc([C@@H]2c3cc4c(cc3[C@@H](O)[C@H]3COC(=O)[C@H]23)OCO4)cc(OC)c1O,,1.88 µM (active)
CN1CC[C@@]23CCCC[C@@H]2[C@@H]1Cc1ccc(O)cc13,5.3%,
CCCCNC(C)(C)[P+](=O)O,2.17%,
O=c1ccc2cc(O[C@@H]3O[C@H](CO)[C@@H](O)[C@H](O)[C@H]3O)c(O)cc2o1,-1.74% [at 39.1 µM],
C/C=C(\CC)C(=O)NC(N)=O,1.76%,
C[C@]12CCC(=O)C[C@@H]1CC[C@@H]1[C@@H]2CC[C@@]2(C)[C@H]1CC[C@]2(C)O,3.25%,
Cc1nnc2n1-c1ccc(Cl)cc1C(c1ccccc1)=NC2,,13.3 µM (active)
Oc1ccc2c3c1O[C@H]1[C@@H](O)C=C[C@H]4[C@H](C2)NCC[C@@]341,2.29%,
O=P1(N(CCCl)CCCl)NC(OO)CCO1 (stereo not given),4.32%,
COC(=O)[C@H]1[C@@H](OC(=O)c2ccccc2)C[C@@H]2CC[C@H]1N2C,2.31%,
O=C1CN=C(c2ccccc2)c2cc(Cl)ccc2N1,3.63%,
C=C[C@H]1CN2CC[C@H]1C[C@H]2[C@H](OC(=O)OCC)c1ccnc2ccc(OC)cc12,2.36%,
CC(C)[C@H]1C(=O)N2CCC[C@H]2[C@]2(O)O[C@](NC(=O)[C@@H]3C[C@@H]4c5cccc6[nH]cc(c56)C[C@H]4N(C)C3)(C(C)C)C(=O)N12,-5.41%,
Clc1ccc(C(Cn2ccnc2)OCc2csc3c(Cl)cccc23)c(Cl)c1 (stereo not given),-6.44% [at 39.1 µM],
C[C@@H]1[C@H]2Cc3ccc(O)cc3[C@]1(C)CCN2C,2.44% [at 95.3 µM],
CC(C)C[C@H]1C(=O)N2CCC[C@H]2[C@]2(O)O[C@](NC(=O)[C@@H]3C[C@@H]4c5cccc6[nH]cc(c56)C[C@H]4N(C)C3)(C(C)C)C(=O)N12,-3.5%,
C=CCC1([C@@H](C)CCC)C(=O)NC(=O)NC1=O,4.63%,
c1ccc2c(c1)Sc1ccccc1N2C[C@@H]1CN2CCC1CC2,3.42%,
C[C@@H](Cc1ccccc1)NCCC(c1ccccc1)c1ccccc1,-7.43% [at 39.1 µM],
CC[C@H]1[C@@H]2C[C@H]3[C@@H]4N(C)c5ccccc5[C@]45C[C@@H](C2[C@H]5O)N3[C@@H]1O (stereo not given in full),-2.81% [at 39.1 µM],
CN1c2ccccc2C(NCCCCCCC(=O)O)c2ccc(Cl)cc2S1(=O)=O (stereo not given),-0.785%,
CC(=O)[C@@]1(O)CC[C@H]2[C@@H]3CCC4=CC(=O)CC[C@]4(C)C3(F)[C@@H](O)C[C@@]21C (stereo not given in full),3.77%,
